Screening results: PubChem BioAssay, National Center for Advancing Translational Sciences (NCATS)
A549 tox: counter-screen for Nrf2 inhibitors: cytotoxicity in A549 cells | A549 ARE-Fluc cells, CellTiter-Fluor viability, 18-24 h | Potency, µM (top dose mostly 46 µM), without a hit: at the top dose activity change, negative = cytotoxicity, hits mostly inhibitors | actives 0.16% (n = 390,000) | AID 504648; further: on the % scale 0 is the no-effect control and ±100 the full control effect
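Cytotoxicity counterscreen: CellTiter-Fluor fluorescence was measured in A549 ARE_Fluc cells after 18-24 h of compound exposure in a concentration series. The subsequent BugLite luminescent read reports ARE-luciferase activity.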
Nrf2 block: blocks Nrf2 signaling. Potency, µM (highest dose often 46 µM), for the others: top-dose activity change, negative = inhibition, most hits filed as inhibitors. AID 504444. actives 2.1% (n = 360,000). A549 ARE-Fluc reporter, luciferase luminescence, 18-24 h; further: on the % scale 0 is the no-effect control and ±100 the full control effect; nearly all actives have a fitted effect of over 60% in size
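Quantitative HTS in A549 cells stably bearing an antioxidant response element-firefly luciferase construct. Inhibition of Nrf2-driven transcription was scored by luminescence after 18-24 h of compound exposure at 37 °C.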
TGFb inhibitor: blocks TGF-b signaling. HepG2 CAGA-GFP TGF-b/SMAD3 reporter, GFP fluorescence, 18 h; TGF-beta stimulated, 500 pg/mL final. Potency, µM (doses to about 46.1 µM), for inactives: at the top dose activity, negative = inhibition, actives largely listed as inhibitors. actives 1.2% (n = 410,000). AID 588855; further: on the % scale 0 is the no-effect control and ±100 the full control effect; nearly all actives have a fitted effect of over 65% in size
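Read-out: total well GFP (ex488/em500-530) summed from mean per-cell fluorescence. Cells: HEPG2 CAGA-GFP, 1% FBS DMEM, 18 h at 37 degrees C with 500 pg/mL final TGF-beta. Unstimulated wells served as the full-inhibition control; stimulated DMSO wells = 0%.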
ATXN viability: viability counter-screen for ATXN expression inhibitors | S2 cells (HEK-293 line with an ATXN2-luciferase reporter) viability, CellTiter-Fluor protease fluorescence, 24 h | Potency, µM (highest dose often 56.7 µM), actives largely listed as cytotoxic | actives 0.49% (n = 400,000) | AID 651635; further: nearly all actives have a fitted effect of over 40% in size
ATXN2 expr inh: ATXN2 expression inhibition | Potency, µM (highest dose often 57 µM), without a hit: at the highest dose activity change, negative = inhibition, usual class: inhibitors | HEK-293 ATXN2-luciferase reporter, luminescence, 24 h | actives 0.72% (n = 360,000); further: on the % scale 0 is the no-effect control and ±100 the full control effect; nearly all actives have a fitted effect of over 55% in size
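ATXN2-luciferase reporter cells (luciferase flanked by upstream and downstream ATXN2 gene portions) were treated 24 h at 37 °C with compounds at up to 57 uM. SteadyGlo luminescence gave expression; GF-AFC fluorescence gave viability.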
HepG2 tox: kills HepG2 cells in TGF-b inhibitor counter-screen; HepG2 CAGA-GFP viability, ATP luminescence, 18 h; Potency, µM (titrated, usually from 46.1 µM), for inactives: at the top dose activity change, negative = cytotoxicity, hits mostly cytotoxic; actives 0.76% (n = 410,000)
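CellTiter-Glo luminescence gave cytotoxicity after 18 hours at 37 degrees C. The cells were HepG2 CAGA-GFP in 1% FBS DMEM, stimulated with 500 pg/mL TGF-beta after compound addition. %Activity was normalised to no-cell wells (complete cell-killing) and DMSO (no toxicity), and curves were fitted and classified.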
An asterisk follows results filed as active; [ ] = remark or other dose. Compounds with a hit are over-represented: about 3.8% of the library has one in this group of screens. The call rests on the fitted dose curve; in most records, active means well fitted curve in the direction sought with a large enough effect; inconclusive means small, poorly fitted or top-dose-only effect, or another doubt; inactive means no such curve, though single readings can be large; an effect the other way counts as inactive or inconclusive. Potency means the concentration at half of the fitted maximal effect.

Screening O=C1c2cccc3cccc(c23)C(=O)N1CCN1CCN(CC(O)COCc2ccc(Cl)cc2)CC1 (stereo unspecified) returned A549 tox inconclusive, Nrf2 block 8%, TGFb inhibitor 14µM*, ATXN viability inconclusive, ATXN2 expr inh inconclusive and HepG2 tox 13µM*.
CC(=O)NC(c1ccco1)c1cc(F)c2cccnc2c1O (stereo unspecified) was read as A549 tox -8%, Nrf2 block inconclusive, TGFb inhibitor inconclusive, ATXN viability 14µM*, ATXN2 expr inh inconclusive and HepG2 tox 8.9µM*.
Screening CC(C)Cn1c(=O)c2sccc2n2c(CCCC(=O)NCC(C)c3ccccc3)nnc12 (stereo unspecified) returned A549 tox -1%, Nrf2 block -2%, TGFb inhibitor -32% and HepG2 tox -13%.
For C=CCc1cccc(C=NNC(=O)CN2CCN(Cc3ccccc3)CC2)c1O the results were ATXN2 expr inh 19µM*.
Screening CCN(CC)C(=O)C1=C(C)N(Cc2ccccc2)C(=O)C(CC(=O)NC2CC2)C1 (stereo unspecified) returned TGFb inhibitor -7%, ATXN viability inactive, ATXN2 expr inh -4% and HepG2 tox -3%.
Screening C=C1C(=O)OC2CC1C(O)CC(C)=CCCC(C)=CC(O)CC2C (stereo unspecified) returned A549 tox 15µM*, Nrf2 block 9.2µM*, TGFb inhibitor 11µM*, ATXN2 expr inh inconclusive and HepG2 tox -113%.
For O=C(CCl)N(CCCNC(=O)C(F)(F)F)c1ccc([N+](=O)[O-])cc1 the results were A549 tox -5%, Nrf2 block -12%, TGFb inhibitor inconclusive, ATXN viability inconclusive, ATXN2 expr inh -23% and HepG2 tox 16µM*.
COc1cc2c(-c3ccccc3)c(C)oc2cc1/C=N/NC(N)=S was read as A549 tox -9%, Nrf2 block -16%, TGFb inhibitor inconclusive, ATXN viability inactive and HepG2 tox 6.3µM*.
`Cc1nc([N+](=O)[O-])c(Br)n1CC(=O)c1ccccc1` gave A549 tox inconclusive, TGFb inhibitor inconclusive, ATXN viability inactive, ATXN2 expr inh -11% and HepG2 tox 0%.
Screening CCOC(=O)C1CCN(C(=O)CN(c2ccc3c(c2)OCCO3)S(C)(=O)=O)CC1 returned A549 tox 2%, Nrf2 block 3%, TGFb inhibitor -8%, ATXN viability inactive, ATXN2 expr inh 3% and HepG2 tox 3%.
For COc1ccc(-c2csc(Nc3cccc(C)n3)n2)cc1 the results were A549 tox -10%, Nrf2 block inconclusive, TGFb inhibitor -8%, ATXN viability inactive, ATXN2 expr inh 96% and HepG2 tox -2%.
For Nc1ncc(Br)cc1S(=O)(=O)NCCC(=O)N1CCN(c2ncccn2)CC1 the results were A549 tox -16%, Nrf2 block 18µM*, TGFb inhibitor -13%, ATXN viability inactive, ATXN2 expr inh 6% and HepG2 tox 6%.
Screening O=C1c2ccccc2-c2nnc(-c3ccc(F)cc3)cc21 returned A549 tox -1%, Nrf2 block inconclusive, TGFb inhibitor -9%, ATXN viability inactive, ATXN2 expr inh -35% and HepG2 tox -11%.
For Cc1c(Cl)cccc1-c1ccc(C(=O)Nc2ccc3oc(-c4cccnc4)nc3c2)o1 the results were A549 tox 0%, Nrf2 block inconclusive, TGFb inhibitor -18% and HepG2 tox -16%.
Screening CCC(C)NS(=O)(=O)c1ccc(S(=O)(=O)N2CCCC3(CCCCC3)C2)cc1 (stereo unspecified) returned A549 tox -22%, Nrf2 block 21µM*, TGFb inhibitor 0%, ATXN viability inactive, ATXN2 expr inh -21% and HepG2 tox -18%.
Screening Cc1ccc(NC(=O)CCCc2nc3ccccc3s2)c(O)c1 returned A549 tox -10%, Nrf2 block -16%, TGFb inhibitor -27%, ATXN viability inactive, ATXN2 expr inh 0% and HepG2 tox -23%.
`CCS(=O)(=O)NCC(c1cccnc1)N1CCN(c2ccccc2F)CC1` (stereo unspecified) gave A549 tox 1%, Nrf2 block 2%, TGFb inhibitor 18%, ATXN viability inactive, ATXN2 expr inh 1% and HepG2 tox 4%.
Screening Cc1cc(C)c2cc(C(=O)N3CCC(N4CCCCC4)CC3)[nH]c2c1 returned A549 tox 3%, Nrf2 block 6%, TGFb inhibitor 11%, ATXN viability inactive, ATXN2 expr inh -13% and HepG2 tox -7%.
Screening CCc1ccc(/C=C/C(=O)c2cc(Br)ccc(=O)c2O)cc1 returned A549 tox inconclusive, Nrf2 block 7.3µM*, TGFb inhibitor inconclusive, ATXN viability inconclusive, ATXN2 expr inh 32µM* and HepG2 tox -76%.
For O=C(c1cc(-c2ccccc2)nc2ccccc12)N1CCCC1 the results were A549 tox -4%, Nrf2 block -2%, TGFb inhibitor -1%, ATXN viability inactive, ATXN2 expr inh -3% and HepG2 tox -9%.
Screening COc1ccc(-c2csc(NC(=O)c3c(OC)cccc3OC)n2)cc1 returned A549 tox 9%, Nrf2 block inconclusive, TGFb inhibitor 5%, ATXN viability inactive, ATXN2 expr inh -24% and HepG2 tox 14µM*.
For Cn1nc(C(C)(C)C)cc1C(=O)O the results were A549 tox 1%, Nrf2 block 3%, TGFb inhibitor 3%, ATXN viability inactive and HepG2 tox 7%.
For CCN1C(=O)CC(CC(=O)N2CCCCC2c2nccs2)(c2ccccc2C)C1=O (stereo unspecified) the results were ATXN viability inactive.
Screening CCCN1CNc2c(c(=O)[nH]c(=S)n2CCc2cc(OC)cc(OC)c2)C1 returned A549 tox 20% and Nrf2 block -5%.
